# CYP2C19 inhib = blocks human cytochrome P450 2C19; inhibition, % at 5 µM; 96,000 tested, 21% active; AID 778; CYP2C19 Supersomes, luciferin-H EGE luminescence, 30 min;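 active = CYP2C19 inhibition above a set limit at 5 µM in the primary screen, cut at about 50% in these data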;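 note: plate controls were negative control wells for no effect and 2.5 mM tranylcypromine positive control for full effect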
# CYP2C9 activ = CYP2C9 (human) activation; P11712; recombinant CYP2C9, luciferin-H conversion, luminescence; stronger effect = higher value; factor 1 = untreated enzyme, 0 = blocked; activation factor at 5 µM; 96,000 tested, 1.4% active; AID 1024;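 active = activation factor of 2 or more for CYP2C9 at a 5 µM dose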;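 note: 0 = sulfaphenazole-blocked wells and 1 = vehicle-only wells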
# CYP2C19 act = cytochrome P450 2C19 (human) activation | AID 1025 | 96,000 tested, under 10 active | P33261 | activation factor at 5 µM | recombinant CYP2C19, luciferin-H EGE luminescence; stronger effect = higher value; 0 = fully inhibited enzyme, 1 = untreated enzyme;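 active = activation factor of at least 2 at 5 µM in the primary screen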;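 note: 0 = wells with 2.5 mM tranylcypromine and 1 = vehicle-only wells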
# CYP2C9 inhib = inhibitors of human CYP2C9; inhibition, % at 5 µM; CYP2C9 Supersomes, luciferin-H conversion, luminescence; 96,000 tested, 20% active;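 active = blocking of liver enzyme CYP2C9 beyond about 50% at 5 µM, limit read from the data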
# PTK2B oligo ant = Pyk2 (human) oligomerization antagonism | Q293 cells, Pyk2 FERM NanoBiT luminescence; stronger effect = lower value | z-score (the deposit names both 25 µM and 10 µM) | 99,000 tested, 0.83% active | AID 1347419;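 active = Z-score of -3 or lower, scaled per plate to the spread of control and sample wells; inactive = z-score above -3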;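 note: negative z-score means lost luminescence so less FERM oligomerization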
# Cav32 inh = blocks human Cav3.2 T-type calcium channel; Cav3.2-expressing cells, Fluo-4 calcium fluorescence FDSS; stronger effect = lower value; 100,000 tested, 4% active; O95180; B-score at 10 µM;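 active = single-dose well whose peak fluorescence ratio is a statistical outlier from its plate by either plate-standardised score or position-corrected B-score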
# * = called active by the depositor; . = no result shown. In the library only some 27% were active in any assay of this set; here they are far more common.
SMILES,CYP2C19 inhib,CYP2C9 activ,CYP2C19 act,CYP2C9 inhib,PTK2B oligo ant,Cav32 inh
O=CN1CC(=O)N(c2ccccc2)c2c([nH]c3ccccc23)C1,79*,0.7,0.2,28,1.1,-0.84
COc1ccc(OC)c(NC(=O)CSc2nnc(N)s2)c1,50*,0.7,0.5,32,0.41,-0.4
N#Cc1ccc(CSc2nnc(-c3cccs3)n2-c2ccccc2)cc1,93*,0.1,0.1,92*,-2.7,-5.8*
Cn1c(SCC#N)nnc1-c1cnccn1,.,.,.,.,0.1,0.014
CCCNS(=O)(=O)c1ccc(CCC(=O)Nc2ccc3c(c2)OCO3)cc1,95*,0.2,0.1,82*,0.84,-0.051
CCN(CC)S(=O)(=O)c1cccc(C(=O)N[C@H](C(=O)OCC(=O)NC(=O)NC)C(C)C)c1,31,0.8,0.7,24,1,0.99
CCn1cc(SCC(=O)N2CCOCC2)c2ccccc21,59*,1,0.4,0,.,0.16
COc1cccc(C(O)c2nc3ccccc3n2C(C)C)c1 (centres undefined),91*,0.8,0.1,23,-0.47,-1.9
CCSc1nnc(NC(=O)c2cccc(OCc3c(C)noc3C)c2)s1,88*,0.1,0.1,86*,-0.83,-2.2
O=[N+]([O-])c1ccc(Cl)c(/C=N/N2CCN(Cc3ccccc3Cl)CC2)c1,19,2.1*,0.8,-108,1.1,-1.7
O=C(Nc1ccccc1)c1ccccc1NS(=O)(=O)c1ccc(Cl)s1,.,.,.,.,-2.5,-8.7*
COc1ccc(NC(=O)CN2CCN(CC(=O)Nc3cc(OC)cc(OC)c3)CC2)cc1,56*,0.4,0.4,61*,0.58,.
Clc1ccccc1-c1ccc(/C=N/n2cnnc2)o1,62*,1,0.4,3,0.1,0.14
CCOC(=O)/C(=C\Nc1ccc(OC(F)(F)F)cc1)Sc1ncc(C(F)(F)F)cc1Cl,40,0.5,0.6,48,-0.55,-3.3
CCCc1nc(N)sc1C(=O)OCC,55*,0.8,0.5,21,0.01,0.38
CCN(CC)C(=O)Oc1ccc(Cl)c2ccccc12,67*,1.5,0.3,-46,0.11,-1.5
CCOC(=O)CN(C(=O)Cn1nnc2ccccc21)C(C(=O)NCCOC)c1ccccc1C (centres undefined),6,1,0.9,1,0.23,-0.39
CCOc1ccc(OCC)c(S(=O)(=O)NCCCN2CCOCC2)c1,.,.,.,.,0.83,0.25
O=C(Nn1cnnc1)c1cc2c(s1)CCCCC2,72*,0.8,0.3,16,1,.
CC#CCCCC(=O)Nc1ccccc1C(=O)O,-9,0.8,1.1,23,-0.23,1.1
COc1ccc(/C=C2\C(=O)N(Cc3ccc(F)cc3)CC(=O)N2Cc2ccccc2)cc1,72*,0.1,0.3,88*,-0.71,-2.4
O=C(CN1C(=O)NC2(CCCCCC2)C1=O)c1ccc2c(c1)OCCO2,14,0.6,0.9,41,-2.5,0.1
COc1ccc(C(=O)CSc2nc3ccccc3n2CC(=O)NC(C)(C)C)cc1,40,0.3,0.6,72*,0.27,-0.83
O=C(O)C1CCCN1S(=O)(=O)c1cccs1 (centres undefined),32,0.9,0.7,10,.,0.89
Cc1ccc(-c2cc(-c3ccccc3)c3c(N)c(S(C)(=O)=O)sc3n2)cc1,29,0.4,0.7,58*,0.87,-0.29
CCc1ccc(N2CC(C(=O)Nc3cccnc3)CC2=O)cc1 (centres undefined),58*,0.3,0.4,74*,0.88,.
O=C1c2cccnc2C(=O)N1Cc1ccc(F)cc1,18,1,0.8,3,0.13,0.089
COc1ccc(NC(=O)CSc2nnc(Cc3cccn3C)n2-c2ccc(C)cc2)cc1OC,9,0.7,0.9,26,2.5,-2.2
CC(C)CC(=O)Nc1nc(=S)ss1,43,0.3,0.6,69*,1.2,-5.6*

# Screening results from PubChem.
